# Reference: PubChem BioAssay (NCI)
# This is part of a sample that, as a whole, favours compounds with a hit. Of some 83,000 tested, about 20% had one in any assay.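 Note: values are percent growth. 100 is the growth of untreated cells, values between 100 and 0 indicate rising inhibition; between -100 and 0 indicates cell death.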 Activity calls are given as the source filed them. How the source made its calls: active means growth percent below 10; inactive means the rest.
# Key:
# Experiment in all cases: NCI-60 one-dose screen, 48 h (100 = growth as untreated, 0 = no growth, -100 = all killed)
# Conditions in all cases: 10 µM unless noted
# NCI-H23 lung = tested on: NCI-H23 lung
# NCI-H226 lung = tested on: NCI-H226 lung
# NCI-H322M lung = tested on: NCI-H322M lung
# HOP-62 NSCLC = tested on: HOP-62 NSCLC
# NCI-H460 lung = tested on: NCI-H460 lung
# HOP-92 NSCLC = tested on: HOP-92 NSCLC
# NCI-H522 lung = tested on: NCI-H522 lung
# A549/ATCC NSCLC = tested on: A549/ATCC NSCLC
# 786-0 renal = tested on: 786-0 renal
# COLO 205 colon = tested on: COLO 205 colon
# DU-145 prostate = tested on: DU-145 prostate
# K-562 leukemia = tested on: K-562 leukemia
# MALME-3M melanoma = tested on: MALME-3M melanoma
# MDA-MB-231 breast = tested on: MDA-MB-231 breast
# SF-268 CNS = tested on: SF-268 CNS
# SF-295 CNS = tested on: SF-295 CNS
# SF-539 CNS = tested on: SF-539 CNS
# UACC-257 melanoma = tested on: UACC-257 melanoma
# M14 melanoma = tested on: M14 melanoma
Structure (SMILES),growth (NCI-H23 lung),growth (NCI-H226 lung),growth (NCI-H322M lung),growth (HOP-62 NSCLC),growth (NCI-H460 lung),growth (HOP-92 NSCLC),growth (NCI-H522 lung),growth (A549/ATCC NSCLC),growth (786-0 renal),growth (COLO 205 colon),growth (DU-145 prostate),growth (K-562 leukemia),growth (MALME-3M melanoma),growth (MDA-MB-231 breast),growth (SF-268 CNS),growth (SF-295 CNS),growth (SF-539 CNS),growth (UACC-257 melanoma),growth (M14 melanoma)
O=C(Nc1ccc(F)cc1)c1c(NC(=O)C(F)(F)F)sc2c1CCCCC2,-5.63% (active),-6.78% (active),11% (inactive),-23.5% (active),2.16% (active),-28.5% (active),2.42% (active),5.88% (active),-10.4% (active),-18.6% (active),16.9% (inactive),6.57% (active),-21.1% (active),-20.4% (active),4.27% (active),-42.4% (active),-0.67% (active),-23.9% (active),-3.37% (active)
CN1C2CCC1CN(c1cnc(C(=O)Nc3cc(F)cc4cccnc34)cn1)C2,46.8% (inactive),88.9% (inactive),74.6% (inactive),88.6% (inactive),83.4% (inactive),81.2% (inactive),24.4% (inactive),87.5% (inactive),51.8% (inactive),10.4% (inactive),74.6% (inactive),15.7% (inactive),41% (inactive),31.4% (inactive),85.6% (inactive),97.6% (inactive),70.4% (inactive),42.7% (inactive),54.3% (inactive)
CC(=O)N1N=C(c2cccc(Nc3ccncc3)c2)CC1c1ccccc1 (stereo not given),93.3% (inactive),95.3% (inactive),93.3% (inactive),92.5% (inactive),95.1% (inactive),55.9% (inactive),91.7% (inactive),85.2% (inactive),4.92% (active),81.5% (inactive),99.5% (inactive),11.8% (inactive),76.7% (inactive),83.9% (inactive),91% (inactive),87.5% (inactive),80.9% (inactive),92.6% (inactive),-76.2% (active)
Cc1ccc(C2CC(c3cccc(Nc4ccncc4)c3)=NN2c2cc(Cl)cc(Cl)c2)cc1 (stereo not given),61.1% (inactive),86.3% (inactive),73.7% (inactive),40.5% (inactive),-73.4% (active),57.7% (inactive),21% (inactive),4.87% (active),51% (inactive),-43.1% (active),30.8% (inactive),1.45% (active),1.81% (active),40.9% (inactive),82.8% (inactive),-6.71% (active),78.1% (inactive),76.2% (inactive),2.02% (active)
COc1cc(CNC(=O)CCCCC[P+](c2ccccc2)(c2ccccc2)c2ccccc2)c(OC)c2c1OCO2,66.9% (inactive),88.3% (inactive),96.8% (inactive),90.1% (inactive),78.6% (inactive),23.5% (inactive),52.9% (inactive),87.8% (inactive),96.3% (inactive),45.8% (inactive),81.1% (inactive),20.8% (inactive),55.5% (inactive),72.8% (inactive),66.9% (inactive),87.2% (inactive),73.1% (inactive),21.2% (inactive),76.2% (inactive)
COc1c(Cl)cc(Cl)c2ccc(C=C3C(=O)NC(=S)NC3=O)nc12,101% (inactive),100% (inactive),113% (inactive),93.7% (inactive),103% (inactive),116% (inactive),92% (inactive),104% (inactive),-90.9% (active),113% (inactive),115% (inactive),102% (inactive),106% (inactive),113% (inactive),99.8% (inactive),102% (inactive),101% (inactive),102% (inactive),-56.2% (active)
CN1CCN(CCCOc2ccc3ncnc(Nc4ccc(Oc5cccc(C(F)(F)F)c5)c(Cl)c4)c3c2)CC1,44.4% (inactive),85.6% (inactive),11.3% (inactive),1.07% (active),-66.9% (active),29.4% (inactive),-3.31% (active),21.5% (inactive),-81% (active),-51.8% (active),-8.56% (active),-13.1% (active),-90.2% (active),-74.6% (active),28.1% (inactive),-64.7% (active),-89.3% (active),-53.5% (active),-62.8% (active)
CCN(CC)S(=O)(=O)c1cccc([N+](=O)[O-])c1,102% (inactive),85.3% (inactive),104% (inactive),74.5% (inactive),99.5% (inactive),87.9% (inactive),72.3% (inactive),65.3% (inactive),89.4% (inactive),102% (inactive),117% (inactive),96% (inactive),99.2% (inactive),105% (inactive),93.4% (inactive),94.4% (inactive),98.9% (inactive),67% (inactive),84.9% (inactive)
Cc1cccc(Oc2ccc(Nc3ncnc4ccc(NC(=O)CN(C)C)cc34)cc2Cl)c1,78.4% (inactive),93.1% (inactive),17.4% (inactive),59.3% (inactive),0.249% (active),23.5% (inactive),30% (inactive),40.4% (inactive),47.9% (inactive),-15.8% (active),34.5% (inactive),-8.94% (active),25.9% (inactive),41.1% (inactive),54.8% (inactive),58.4% (inactive),59.9% (inactive),81.8% (inactive),-77.1% (active)
CCC(C)N(CCNc1cc(OC)cc2cccnc12)CCC(C)C (stereo not given),71.7% (inactive),88% (inactive),111% (inactive),62.4% (inactive),78.3% (inactive),87.9% (inactive),50% (inactive),61.6% (inactive),95.7% (inactive),68.3% (inactive),95.6% (inactive),83.2% (inactive),121% (inactive),84.5% (inactive),78.6% (inactive),97% (inactive),101% (inactive),87.3% (inactive),82.4% (inactive)
N/C(=N\N=C\c1cc2ccccc2s1)N/N=C/c1cc2ccccc2s1,103% (inactive),99.5% (inactive),108% (inactive),110% (inactive),102% (inactive),97% (inactive),91.8% (inactive),106% (inactive),5.55% (active),112% (inactive),115% (inactive),97.5% (inactive),102% (inactive),95.4% (inactive),102% (inactive),103% (inactive),101% (inactive),98.1% (inactive),-56.3% (active)
COc1ccc(-c2nc(N/N=C/c3c[nH]c4ccccc34)nc(N3CCOCC3)c2C#N)cc1,111% (inactive),105% (inactive),94.1% (inactive),105% (inactive),82.8% (inactive),69.1% (inactive),99.7% (inactive),92.4% (inactive),45.9% (inactive),78.5% (inactive),79.7% (inactive),38% (inactive),80.3% (inactive),72.4% (inactive),95.5% (inactive),68.2% (inactive),67.6% (inactive),21.4% (inactive),88.5% (inactive)
COc1cc(NCC(O)CN(CC(C)C)C2CCCC2)c2ncccc2c1 (stereo not given),77.6% (inactive),94.3% (inactive),110% (inactive),86.5% (inactive),89.4% (inactive),73.8% (inactive),70.6% (inactive),66.1% (inactive),89.3% (inactive),97% (inactive),98.4% (inactive),73.2% (inactive),147% (inactive),66.8% (inactive),82.7% (inactive),92.2% (inactive),99.8% (inactive),85.5% (inactive),95.8% (inactive)
Cc1c(C2=CCCCC2)c2ccccn2c1C(=O)c1cccc(S(=O)(=O)N2CCOCC2)c1,75.6% (inactive),93.2% (inactive),80.7% (inactive),70% (inactive),92.7% (inactive),53.9% (inactive),68.1% (inactive),69.4% (inactive),51% (inactive),102% (inactive),98.3% (inactive),57.4% (inactive),73.5% (inactive),92% (inactive),75% (inactive),34.6% (inactive),97.2% (inactive),86.8% (inactive),61.9% (inactive)
CNC(=O)c1c(NC(=O)c2ccc(C(C)C)cc2)sc2c(CN(C)C)c(O)ccc12,101% (inactive),95.2% (inactive),94.2% (inactive),98.9% (inactive),38.7% (inactive),64.7% (inactive),77.8% (inactive),115% (inactive),83.9% (inactive),97.6% (inactive),97.4% (inactive),-7.46% (active),88.5% (inactive),95% (inactive),90.8% (inactive),97.7% (inactive),97.3% (inactive),110% (inactive),86.8% (inactive)
